# About 3,100 (1.6%) of roughly 190,000 compounds were called active. Cut-off read from the data, not from the text of the source: active = fold change above about 3.3; inconclusive = no clear call, values can overlap the other calls; inactive = below that. This excerpt belongs to a sample that is enriched for actives.
# Assay: NF-kB upregulation, human neuronal cells – cell-based, HTS, primary screen (AID 1239)
# Conditions: NF-kB reporter expression, at 12.5 µM, hits give high values
row,SMILES,fold change
1,CC1CN(CCCOc2ccccc2-c2ccccc2)CC(C)O1 (stereo not given),1.16 (inactive)
2,O=C(Nc1ccc(Cl)cc1)C1c2cccc[n+]2CC(=O)N1Cc1ccc2c(c1)OCO2 (stereo not given),1.64 (inactive)
3,COc1ccc(-c2cn3cccnc3n2)cc1,2.19 (inactive)
4,COc1ccc(-c2csc(Cc3nc(O)cs3)n2)cc1,3.76 (active)
5,N/C(=N\OC(=O)CC1CCCCC1)c1ccccc1,1.45 (inactive)
6,COc1ccc(C(=O)Nc2ccc3c(c2)OCO3)cc1OC,2.06 (inactive)
7,Cc1cc(C(=O)NCCCc2ccccc2)no1,1.33 (inactive)
8,Cc1occc1C(=O)N1CCCc2ccccc21,1.12 (inactive)
9,CCC(=O)Oc1cccc(C(=O)Nc2ccc(-c3nnc(-c4ccco4)o3)cc2)c1,0.99 (inactive)
10,O=C(Nc1cccc(-c2nnc(-c3ccccc3)o2)c1)C1CCCO1 (stereo not given),0.88 (inactive)
11,CCN(CC)P(=O)(Nc1ccc(SC(F)F)cc1)c1ccc(N(C)C)cc1NC(=O)c1ccco1 (stereo not given),0.57 (inactive)
12,CCOc1ccc2nc(NCCNS(=O)(=O)c3ccccc3)c(C#N)cc2c1,1.4 (inactive)
13,OCC(O)CN(c1ccccc1)c1ccccc1 (stereo not given),1.39 (inactive)
14,CCc1nnc(NS(=O)(=O)c2ccc(NC(=S)NC(=O)c3cccs3)cc2)s1,1.46 (inactive)
15,CC(=O)Nc1ccc(NC(=O)C(C)n2c3ccccc3c3nc(=O)cc(C)n32)cc1 (stereo not given),1.25 (inactive)
16,C/[N+]([O-])=C\c1ccc([N+](=O)[O-])o1,0.83 (inactive)
17,Cn1cc(/C=C/c2nc3ccccc3c(=O)n2-c2cccc([N+](=O)[O-])c2)c2ccccc21,1.02 (inactive)
18,COc1ccc(NC(=O)Nc2ccc3nc(C)c(C)nc3c2)cc1,0.77 (inactive)
19,C/C(=N\Nc1ncc(Cl)cc1Cl)c1cccs1,4.91 (active)
20,COc1cc(SC)ccc1C(=O)NCCOc1ccccc1Cl,5.99 (active)
21,CN(c1ccc(C(=O)NCCC2=CCCCC2)cc1)S(C)(=O)=O,3.37 (active)
22,COc1ccc(-c2ccc(CCC(=O)O)n2-c2ccc(O)cc2)cc1,0.84 (inactive)
23,COc1ccc(C(=O)NC(=S)Nc2ccc(N3CCCC3)cc2)cc1OC,0.99 (inactive)

row,SMILES,fold change
1,O=C(/C=C\c1cn(-c2ccccc2)nc1-c1cccs1)N1CCOCC1,0.42 (inactive)
2,CC1Cc2ccccc2N1S(=O)(=O)c1c(N)n(C)c(=O)n(C)c1=O (stereo not given),1.07 (inactive)
3,O=C(CSc1nnc2ccccn12)c1ccccc1,1.88 (inactive)
4,CCCC(O)(CCC)C(=O)NN(C(=O)CCl)c1cccc(C)c1,0.5 (inactive)
5,COC(=O)CSc1nc(C)c2ccc(OC)cc2n1,1.13 (inactive)
6,Cc1cccc(-c2noc(-c3ccc(F)cc3)n2)c1,8.41 (active)
7,CCc1ccc(-c2nn(-c3ccccc3)cc2CSC(=N)N)cc1,6.66 (active)
8,Cc1ccccc1OCCC(=O)Nc1c(C)n(C)n(-c2ccccc2)c1=O,0.99 (inactive)
9,CCC(CC)NC(=O)CSc1nnc(-c2c[nH]c3ccccc23)o1,1.09 (inactive)
10,CN1CCN(CC#CCC2(O)c3ccccc3-c3ccccc32)CC1,1.01 (inactive)
11,C/C(CC(=O)Nc1cccc(C(F)(F)F)c1)=N\NC(=O)C(=O)NCC(C)C,1.26 (inactive)
12,Cc1ccc(-n2c(C)cc(C(=O)CSc3nnc4ccccn34)c2C)cc1,3.7 (active)
13,Cc1nc2ccc(NC(=O)C(F)(F)F)cc2o1,0.91 (inactive)
14,CC(C)C(=O)OCC(=O)Nc1ccc2c(c1)CCC2,1.06 (inactive)
15,O=C(Oc1cccc(NC2=NS(=O)(=O)c3ccccc32)c1)c1ccncc1,1.14 (inactive)
16,CN(CCc1ccccn1)C(=O)CCC1CCCN(Cc2ccccc2OC(F)F)C1 (stereo not given),1.15 (inactive)
17,CCN(CC(=O)NCCc1ccccc1)S(=O)(=O)c1ccccc1,1.36 (inactive)
18,Cc1nc2ccccc2c(C)c1C(=O)c1ccc(F)cc1,0.8 (inactive)
19,O=C(OCC(=O)c1c[nH]c2ccccc12)c1cccc(O)c1,5.31 (active)
20,CC(C)N1CCC(=NNc2ccc([N+](=O)[O-])cc2S(=O)(=O)N2CCOCC2)CC1,1.19 (inactive)
21,Cc1cc(Cl)ccc1OCCCC(=O)NCc1ccccn1,1.09 (inactive)
22,COc1cccc(CNC(=O)CCC2CCCN(C(=O)c3ccoc3C)C2)c1 (stereo not given),1.11 (inactive)
23,COc1ccc(-c2csc(Nc3ccccn3)n2)cc1,7.56 (active)

row,SMILES,fold change
1,COC(=O)COc1ccc(C2NC(=O)NC(C)=C2C(=O)NCc2ccccc2)cc1OC (stereo not given),1.01 (inactive)
2,O=[N+]([O-])c1ccc(N2CCN(c3ccc(O)cc3)CC2)c(Cl)c1,4.06 (active)
3,Cc1csc(NC(=O)NC2(C(F)(F)F)Oc3ccccc3O2)n1,5.29 (active)
4,Fc1ccccc1N=C1Nc2cccc3cccc1c23,0.99 (inactive)
5,Clc1ccc(-c2csc(-c3ccncc3)n2)cc1,1.8 (inactive)
6,OCCC1CN(Cc2ccc3nsnc3c2)CCN1C1CCCCC1 (stereo not given),0.99 (inactive)
7,COc1ccccc1NC(=S)N1CCN(C(c2ccccc2)c2ccccc2)CC1,0.89 (inactive)
8,CC(C)c1ccc(NC(=O)NC2CCCCC2)cc1,5.47 (active)
9,CSc1ccc(/C=N\NC(=O)COc2ccc(Cl)cc2Br)cc1,1.51 (inactive)
10,COc1ccc(-c2[nH]ncc2CN(C)Cc2cc(C)[nH]n2)c(F)c1,0.97 (inactive)
11,CCN(CC)C(=O)C(=O)c1cn(CC(=O)NCc2ccc3c(c2)OCO3)c2ccccc12,1.39 (inactive)
12,CCN(CC(=O)NCc1cccs1)C(=O)c1ccccc1F,1.01 (inactive)
13,N/C(=N\OC(=O)N1c2ccccc2Sc2ccccc21)c1ccc(Br)cc1,1.29 (inactive)
14,O=C(NCCCn1ccnc1)c1cc(-c2ccccc2)on1,8.21 (active)
15,O=C(NC(=S)Nc1cccc(-c2ccc(CO)o2)c1)c1cccs1,10.1 (active)
16,COc1ccc(C2=NN(c3nc4ccccc4s3)C(=O)C2)cc1,1.02 (inactive)
17,NS(=O)(=O)c1cc(C(=O)NCCOc2ccccc2)c(Cl)cc1Cl,0.66 (inactive)
18,CCOc1ccc(-c2nnc(-c3ccco3)o2)cc1,2.85 (inactive)
19,O=C(Cc1ccc([N+](=O)[O-])cc1)N/N=C/c1ccco1,1.05 (inactive)
20,CC(C)Cn1c(N)c(C(=O)COC(=O)CN2C(=O)C3CC=CCC3C2=O)c(=O)n(C)c1=O (stereo not given),0.78 (inactive)
21,CCOc1ccc(C(C)=O)cc1CSc1nnc(-c2ccncc2)n1CCOC,0.95 (inactive)
22,CCOC1CS(=O)(=O)CC1OCC (stereo not given),5.97 (active)
23,COc1cccc(/C(C)=N/Nc2ncc(Cl)cc2Cl)c1,1.88 (inactive)

row,SMILES,fold change
1,O=C(O)/C=C/c1cn(-c2ccccc2)nc1-c1cccs1,1.14 (inactive)
2,Cc1ccnc(NC(=O)c2ccc(Cl)c([N+](=O)[O-])c2)c1,2.09 (inactive)
3,COC(=O)c1sc2[nH]c(=S)n(N)c(=O)c2c1C,1.19 (inactive)
4,O=C(CN1C(=O)/C(=C/c2ccccc2F)Sc2ccccc21)NCc1cccnc1,0.69 (inactive)
5,N#Cc1c(NC(=O)C2CCCO2)sc2c1CCCCC2 (stereo not given),1.1 (inactive)
6,COc1ccc(/C=N/NC(=O)Cn2cc(C(F)(F)F)ccc2=O)cc1,1.07 (inactive)
7,O=C(Nc1ccccc1)c1ccc2c(c1)OCO2,3.31 (active)
8,Cc1ccc(-c2cn3cc(C)ccc3n2)cc1,0.56 (inactive)
9,Cc1ccc(NC(=O)NC2CCCCC2)cc1S(=O)(=O)N1CCOCC1,1.06 (inactive)
10,CC(C)OC(=O)CN1CCN(c2ccc(Cl)cc2)CC1,1.18 (inactive)
11,Cc1nc(N2CCC(C)CC2)c2c(C)c(C(=O)Nc3cc(F)ccc3C)sc2n1,0.88 (inactive)
12,O=C(NNc1ncnc2c1cnn2-c1ccccc1)c1ccco1,1.27 (inactive)
13,CC1CC(C)CN(S(=O)(=O)c2ccc(C(=O)NN3CCOCC3)cc2)C1 (stereo not given),1.27 (inactive)
14,CC(C)n1c(=O)[nH]c2cc(C(=O)Nc3ccccc3)ccc21,1.9 (inactive)
15,Cc1cc(N)n2nc(-c3ccc(C(C)(C)C)cc3)cc2n1,5.07 (active)
16,COc1ccc(S(=O)(=O)N2CCCCCC2)cc1C(=O)OCC(=O)Nc1cc(C)on1,0.91 (inactive)
17,O=C(Nc1nc(-c2ccc(-c3ccccc3)cc2)cs1)c1cnccn1,1.35 (inactive)
18,Cc1ccccc1C(=O)Nc1ccc(N2CCCCCC2)cc1,3.92 (active)
19,C/C(=N/OC(=O)c1cccc(C(F)(F)F)c1)c1cnccn1,1.18 (inactive)
20,COc1ccc(O)c(C(=O)c2cnc3c(c2)c(-c2ccc(F)cc2)c(C#N)c(=O)n3C)c1,0.93 (inactive)
21,COc1ccc(/C=C/CN2CCCC(C(=O)c3cc(F)ccc3F)C2)cc1 (stereo not given),1.06 (inactive)
